The record followed here is PubChem BioAssay (EPA / NIEHS).

Read-out in experiment [1]: Tissue Factor, F3 (gene 2152)
As to the kind of experiment: BSK_CASM3C_TissueFactor: BioMAP Diversity Plus: CASM3C Assay for Tissue Factor Biomarker Activity (AID 2283052).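 Note: cell surface tissue factor protein level read by ELISA.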 As to conditions: primary human coronary artery smooth muscle cells; actives raise or lower the signal.

Read-out in experiment [2]: Interferon-gamma inducible Protein 10 (IP10), CXCL10 (gene 3627)
As to the kind of experiment: BSK_hDFCGF_IP10: BioMAP Diversity Plus: hDFCGF Assay for Interferon-gamma inducible Protein 10 (IP10) Biomarker Activity (AID 2283053). The conditions noted are these: primary human foreskin fibroblasts; actives raise or lower the signal. In outline:
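Chemical-treated human skin fibroblasts (primary) were sampled at 24 h for IP-10 by ELISA. Both increases and decreases relative to DMSO were scored.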

Read-out in experiment [3]: Urokinase-type plasminogen activator receptor (uPAR), PLAUR (gene 5329)
As to the kind of experiment: BSK_CASM3C_uPAR: BioMAP Diversity Plus: CASM3C Assay for Urokinase-type plasminogen activator receptor (uPAR) Biomarker Activity (AID 2283054).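 Note: cell-surface uPAR protein level quantified by ELISA.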 As to conditions: primary human coronary artery smooth muscle cells; actives raise or lower the signal.

Read-out in experiment [4]: Vascular cell adhesion molecule 1 (VCAM1), VCAM1 (gene 7412)
Kind of experiment: BSK_CASM3C_VCAM1: BioMAP Diversity Plus: CASM3C Assay for Vascular cell adhesion molecule 1 (VCAM1) Biomarker Activity (AID 2283055).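 Note: VCAM-1 protein level quantified by ELISA on the cells.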 The conditions noted are these: primary human coronary artery smooth muscle cells; actives raise or lower the signal.

Read-out in experiment [5]: Collagen III, COL3A1 (gene 1281)
As to the kind of experiment: BSK_hDFCGF_CollagenIII: BioMAP Diversity Plus: hDFCGF Assay for Collagen III Biomarker Activity (AID 2283056). The conditions noted are these: primary human foreskin fibroblasts; actives raise or lower the signal. Put shortly: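 hDFCGF primary human dermal fibroblasts; 24 h chemical exposure; collagen III by ELISA; bidirectional curve fit vs DMSO baseline (gain or loss of signal).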

Read-out in experiment [6]: Epidermal growth factor receptor (EGFR), EGFR (gene 1956)
As to the kind of experiment: BSK_hDFCGF_EGFR: BioMAP Diversity Plus: hDFCGF Assay for Epidermal growth factor receptor (EGFR) Biomarker Activity (AID 2283057). As to conditions: primary human foreskin fibroblasts; actives raise or lower the signal. Put shortly:
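Cell-based multiplexed assay in primary human foreskin fibroblasts. EGFR is read by ELISA 24 h after treatment and compared with DMSO controls.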

A short description of experiment [7]: BSK_hDFCGF_Proliferation: Cell Proliferation Assessment in the BioMAP Diversity Plus: hDFCGF Assay (AID 2283059).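 Note: curves fitted for both rise and fall of signal versus DMSO baseline.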 As to conditions: primary human foreskin fibroblasts. In outline:
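Steps: dose primary human dermal fibroblasts (foreskin); […] fix in 10% TCA; stain with 0.1% SRB; read 560 nm; fit gain or loss of signal against DMSO.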

Read-out in experiment [8]: Macrophage colony-stimulating factor (MCSF), CSF1 (gene 1435)
As to the kind of experiment: BSK_hDFCGF_MCSF: BioMAP Diversity Plus: hDFCGF Assay for Macrophage colony-stimulating factor (MCSF) Biomarker Activity (AID 2283060). As to conditions: primary human foreskin fibroblasts; actives raise or lower the signal. Put shortly: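 ELISA read-out of M-CSF in human dermal foreskin fibroblast cultures, 24 h after chemical dosing; gain or loss of signal fitted bidirectionally relative to DMSO baseline.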

Experiment [9] is described as follows: BSK_hDFCGF_SRB: Viability Assessment in the BioMAP Diversity Plus: hDFCGF Assay (AID 2283061).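 Note: cells exposed to compound for 24 h before the read.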 The conditions noted are these: primary human foreskin fibroblasts. Put shortly: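 Primary human foreskin fibroblasts; 24 h post-dose; fixed 10% TCA, stained 0.1% SRB, A560 read; total protein as overt cytotoxicity measure; curves fit bidirectionally vs DMSO control.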

Active and inactive are the calls of the source. Rule for the calls: active = hit-call score of the fitted dose curve at least 0.9, where 1 is the maximum; inactive = score below 0.9.

As usually defined, the AC50 is the concentration giving half of the maximal activity seen.

With `C=CCOC(Cn1ccnc1)c1ccc(Cl)cc1Cl` (centres undefined), the outcome in experiment [1], in experiment [3], in experiment [4], in [5], in experiment [6] and in experiment [7] was inactive. Further, the result in experiment [8] and in [9] was inactive. Further, the AC50 in [2] was 27 µM (active).
`C#C[C@]1(O)CC[C@H]2[C@@H]3CCC4=CC(=O)CC[C@@H]4[C@H]3CC[C@@]21CC`: the result in [1], in experiment [2], in experiment [3], in experiment [4], in experiment [5] and in experiment [6] was inactive. Besides, the outcome in experiment [7], in [8] and in experiment [9] was inactive.
In the case of `O=C(O)C1(C(=O)Nc2ccc(Cl)cc2Cl)CC1`, the result in [1], in experiment [2], in experiment [3], in [4], in [6] and in [7] was inactive. For the same compound, the outcome in experiment [8] and in experiment [9] was inactive. Besides, the AC50 in experiment [5] is 24.5 µM (active).
With `CCCCC(CC)COC(=O)c1ccccc1C(=O)O` (centres undefined), the outcome in [1], in experiment [3], in experiment [4], in experiment [5], in experiment [6] and in experiment [7] was inactive. In [9], the outcome was inactive. Moreover, the AC50 is 11 µM (active) in [2] and 9.84 µM (active) in experiment [8].
On to `CCCOC(=O)c1ccc(C(=O)OCCC)nc1`, for which the result in experiment [1], in experiment [2], in [3], in experiment [4], in experiment [5] and in experiment [6] was inactive. The result in experiment [7], in experiment [8] and in experiment [9] was inactive.
For `COC(=O)c1c(Cl)nn(C)c1S(=O)(=O)NC(=O)Nc1nc(OC)cc(OC)n1`, the result in [1], in experiment [2], in experiment [3], in experiment [4], in [5] and in experiment [6] was inactive. In addition, the result in experiment [7], in experiment [8] and in experiment [9] was inactive.
As to `O=C(O)c1ccccc1`, the outcome in experiment [1], in [2], in experiment [3], in experiment [4], in experiment [5] and in experiment [6] was inactive. Besides, the outcome in experiment [7], in [8] and in experiment [9] was inactive.
`COC(=O)c1cccc(C)c1S(=O)(=O)NC(=O)Nc1nc(OCC(F)(F)F)nc(N(C)C)n1`: the outcome in [1], in experiment [2], in experiment [3], in experiment [4], in experiment [5] and in [6] was inactive. Moreover, the outcome in experiment [7], in experiment [8] and in [9] was inactive.
Turning to `CCCOC(=O)NCCCN(C)C`, the outcome in [1], in experiment [2], in experiment [3], in [4], in experiment [5] and in experiment [6] was inactive. Also, the result in [7], in experiment [8] and in experiment [9] was inactive.
With `C#CCOC(=O)[C@@H](C)Oc1ccc(Oc2ncc(Cl)cc2F)cc1`, the result in [1], in experiment [2], in [3], in experiment [4], in [5] and in experiment [6] was inactive. Further, the result in experiment [8] and in experiment [9] was inactive. In experiment [7], the half-maximal activity concentration (AC50) is 14.9 µM (active).
As for `CCC(O)=C1C(=O)CC(C(=O)O)CC1=O` (centres undefined), the outcome in [1], in experiment [2], in experiment [3], in [4], in [5] and in [6] was inactive. The outcome in [7], in experiment [8] and in [9] was inactive.
`COC(=O)CSc1cc(N=c2sc(=O)n3n2CCCC3)c(F)cc1Cl`: the result in experiment [1], in experiment [2], in experiment [3], in experiment [4], in [5] and in experiment [6] was inactive. In addition, the outcome in experiment [7], in experiment [8] and in experiment [9] was inactive.
Take `CC(C)(C)[C@@H](O)[C@@H](Cc1ccc(Cl)cc1)n1cncn1`: the outcome in experiment [1], in [2], in experiment [3], in experiment [4], in experiment [5] and in experiment [6] was inactive. The outcome in [7], in experiment [8] and in [9] was inactive.
On to `COCCO`, for which the result in [1], in experiment [2], in experiment [3], in [4], in experiment [5] and in [6] was inactive. Moreover, the outcome in experiment [7], in experiment [8] and in experiment [9] was inactive.
With `c1ccc(Nc2ccccc2)cc1`, the result in experiment [1], in experiment [2], in [3], in experiment [4], in [5] and in [7] was inactive. The result in experiment [8] and in experiment [9] was inactive. Besides, in experiment [6], the AC50 is 34.1 µM (active).
For `CC1(C)C(C=C(Cl)Cl)C1C(=O)OCc1cccc(Oc2ccccc2)c1` (centres undefined), the result in [1], in experiment [2], in experiment [3], in experiment [4], in experiment [8] and in [9] was inactive. Also, the figures for the AC50 in experiment [5], in experiment [6] and in experiment [7] were 4.2 µM (active), 8.28 µM (active) and 7.38 µM (active), respectively.
